Data as given in the supplement of paper PMC7366291.
Structures can show the parent of a compound that is named as a salt. ± gives the standard deviation of the averaged measurements.

tested on: Danio rerio Tg(wt1b:EGFP) embryo, pronephros; test: glomerular width (mean of left and right), fold change vs DMSO control; higher = wider glomerulus; conditions: 25 µM; exposure: 24-48 hpf
Summary of the method: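 In HEPES-buffered E3 with 0.003% PTU and 0.5% DMSO, dechorionated Tg(wt1b:EGFP) zebrafish embryos were exposed to 25 μM compound from 24 to 48 hpf at 28.5°C. Pronephroi were then imaged dorsally at 470 nm in 10 z-slices, in 96-well plates filled with agarose. On maximum projections, a Fiji macro turned 16 manually placed reference points into distances and angles, and values more than 2 SD from the feature mean were excluded. Features are fold changes relative to the mean of DMSO-treated embryos from the same day.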

SMILES	glomerular width
CC(C)(C)NC(=O)[C@H]1CC[C@H]2[C@@H]3CC[C@H]4NC(=O)C=C[C@]4(C)[C@H]3CC[C@]12C [Finasteride]	0.937 ± 0.018
CN(C)CCCN1c2ccccc2Sc2ccc(Cl)cc21 [Chlorpromazine hydrochloride]	1.01 ± 0.1
CO[C@H]1/C=C/O[C@@]2(C)Oc3c(C)c(O)c4c(c3C2=O)C2=NC3(CCN(CC(C)C)CC3)NC2=C(NC(=O)/C(C)=C\C=C\[C@H](C)[C@H](O)[C@@H](C)[C@@H](O)[C@@H](C)[C@H](OC(C)=O)[C@@H]1C)C4=O [Rifabutin]	0.94 ± 0.1
Clc1ccc(Nc2nnc(Cc3ccncc3)c3ccccc23)cc1 [Vatalanib]	0.886 ± 0.039
COc1ccccc1OCC(O)CN1CCN(CC(=O)Nc2c(C)cccc2C)CC1 (stereo not drawn) [Ranolazine]	1.021 ± 0.0091
NCCNCCNCCNCCN [Tetraethylenepentamine pentahydrochloride]	1.08 ± 0.041
CCN(CC)C(C)CN1c2ccccc2Sc2ccccc21 (stereo not drawn) [Ethopropazine hydrochloride]	1.03 ± 0.035
CC(c1cc2ccccc2s1)N(O)C(N)=O (stereo not drawn) [Zileuton]	0.993 ± 0.02
CCN(CC)C(=O)C1(c2ccccc2)CC1CN (stereo not drawn) [Milnacipran hydrochloride]	1.19 ± 0.037
CCN(CC)CCNC(=O)c1cc(S(C)(=O)=O)ccc1OC [Tiapride hydrochloride]	0.902 ± 0.073
COc1c2occc2c(OC)c2c(=O)cc(C)oc12 [Khellin]	1 ± 0.033
CCCNCC(O)COc1ccccc1C(=O)CCc1ccccc1 (stereo not drawn) [Propafenone hydrochloride]	1.05 ± 0.0038
C[C@H](O)C(=O)Nc1c(I)c(C(=O)NC(CO)CO)c(I)c(C(=O)NC(CO)CO)c1I [Iopamidol]	0.9773 ± 0.007
Nc1nc(N)nc(-c2cc(Cl)ccc2Cl)n1 [Irsogladine maleate]	0.976 ± 0.016
CC(C)Oc1ccc2c(=O)c(-c3ccccc3)coc2c1 [Ipriflavone]	0.918 ± 0.049
CN1CCCN(C(c2ccccc2)c2ccc(Cl)cc2)CC1 (stereo not drawn) [Homochlorcyclizine dihydrochloride]	0.975 ± 0.015
Clc1ccc(CCC(Cn2ccnc2)Sc2c(Cl)cccc2Cl)cc1 (stereo not drawn) [Butoconazole nitrate]	0.767 ± 0.047
CCC(=O)OCC(=O)[C@@]1(OC(=O)CC)[C@H](C)C[C@H]2[C@H]3[C@H]([C@@H](O)C[C@@]21C)[C@@]1(C)C=CC(=O)C=C1C[C@H]3Cl [Alclometasone dipropionate]	1.23 ± 0.026
CCCN[C@H]1CCc2nc(N)sc2C1 [Pramipexole dihydrochloride]	1.03 ± 0.049
C#C[C@]1(OC(C)=O)CC[C@H]2[C@@H]3CCC4=C[C@@H](OC(C)=O)CC[C@@H]4[C@H]3CC[C@@]21C [Ethynodiol diacetate]	0.958 ± 0.052
NC(=O)N1c2ccccc2C=Cc2ccccc21 [Carbamazepine]	0.99 ± 0.04
CC(C)(C)NC[C@H](O)COc1nsnc1N1CCOCC1 [Timolol maleate salt]	0.9995 ± 0.0057
CC(C)C(=O)OCC(=O)[C@@]12O[C@H](C3CCCCC3)O[C@@H]1C[C@H]1[C@@H]3CCC4=CC(=O)C=C[C@]4(C)[C@H]3[C@@H](O)C[C@@]12C [Ciclesonide]	0.937 ± 0.0044
C#C[C@]1(O)CC[C@H]2[C@@H]3[C@H](C)CC4=C(CCC(=O)C4)[C@H]3CC[C@@]21C [Tibolone]	0.908 ± 0.019
CCCCC1(COC(=O)CCC(=O)O)C(=O)N(c2ccccc2)N(c2ccccc2)C1=O [Suxibuzone]	0.92 ± 0.016
CC(=O)CCCCn1c(=O)c2c(ncn2C)n(C)c1=O [Pentoxifylline]	0.971 ± 0.032
CCOC(=O)C1=C(C)NC(C)=C(C(=O)OCC)C1c1ccccc1/C=C/C(=O)OC(C)(C)C [Lacidipine]	0.671 ± 0.0078
C=CCN1CCCC1CNC(=O)c1cc2nn[nH]c2cc1OC (stereo not drawn) [Alizapride hydrochloride]	0.924 ± 0.018

tested on: Danio rerio Tg(wt1b:EGFP) embryo, pronephros; test: fraction of imaged embryos annotated as normal kidney; higher = less nephrotoxic; extreme values may be limits of the assay; conditions: 25 µM; exposure: 24-48 hpf
Summary of the method: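 Zebrafish embryos carrying Tg(wt1b:EGFP) were dechorionated and exposed to 25 μM compound (0.5% DMSO) between 24 and 48 hpf at 28.5°C. Their pronephroi were imaged by widefield fluorescence, and each embryo was classed by hand from maximum projections. The measure is the fraction of embryos per treatment falling in the normal-kidney category.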

SMILES	fraction of imaged embryos annotated as normal kidney
CC(C)(C)NC[C@H](O)COc1cccc2c1CCCC2=O [(-) -Levobunolol hydrochloride]	0.917
C#C[C@]1(O)CC[C@H]2[C@@H]3CCC4=CC(=O)CC[C@@H]4[C@H]3CC[C@@]21C [Norethindrone]	0.909
C[N+]1(CCCCC[N+]2(C)CCCC2)CCCC1 [Pentolinium bitartrate]	0.75
CO[C@@H]1[C@@H](OC(N)=O)[C@@H](O)[C@H](Oc2ccc3c(O)c(NC(=O)c4ccc(O)c(CC=C(C)C)c4)c(=O)oc3c2C)OC1(C)C [Novobiocin sodium salt]	0.75
C[C@@H](O[C@H]1OCCN(Cc2n[nH]c(=O)[nH]2)[C@H]1c1ccc(F)cc1)c1cc(C(F)(F)F)cc(C(F)(F)F)c1 [Aprepitant]	0.667
O=C(OCC(O)CO)c1ccccc1Nc1ccnc2cc(Cl)ccc12 (stereo not drawn) [Glafenine hydrochloride]	0.833
CC(C)NC[C@H](O)COc1ccc(CC(N)=O)cc1 [(S)-(-)-Atenolol]	0.5
NS(=O)(=O)c1cc(C(=O)O)c(NCc2ccco2)cc1Cl [Furosemide]	0.818
N=C(N)NCc1cccc(I)c1 [Iobenguane sulfate]	1
O=C(c1ccccc1)c1ccc2n1CCC2C(=O)O (stereo not drawn) [Ketorolac tromethamine]	0.667
Cc1ncc([N+](=O)[O-])n1CC(C)O (stereo not drawn) [Secnidazole]	0.833
CC1(C)S[C@@H]2[C@H](NC(=O)Cc3ccccc3)C(=O)N2[C@H]1C(=O)O [Benzylpenicillin sodium]	0.833
CC(C)(C)NC(=O)[C@H]1CC[C@H]2[C@@H]3CC[C@H]4NC(=O)C=C[C@]4(C)[C@H]3CC[C@]12C [Finasteride]	0.917
CN(C)CCCN1c2ccccc2Sc2ccc(Cl)cc21 [Chlorpromazine hydrochloride]	0.833
CO[C@H]1/C=C/O[C@@]2(C)Oc3c(C)c(O)c4c(c3C2=O)C2=NC3(CCN(CC(C)C)CC3)NC2=C(NC(=O)/C(C)=C\C=C\[C@H](C)[C@H](O)[C@@H](C)[C@@H](O)[C@@H](C)[C@H](OC(C)=O)[C@@H]1C)C4=O [Rifabutin]	0.583
Clc1ccc(Nc2nnc(Cc3ccncc3)c3ccccc23)cc1 [Vatalanib]	0.833
COc1ccccc1OCC(O)CN1CCN(CC(=O)Nc2c(C)cccc2C)CC1 (stereo not drawn) [Ranolazine]	0.833
NCCNCCNCCNCCN [Tetraethylenepentamine pentahydrochloride]	0.75
CCN(CC)C(C)CN1c2ccccc2Sc2ccccc21 (stereo not drawn) [Ethopropazine hydrochloride]	0.917
CC(c1cc2ccccc2s1)N(O)C(N)=O (stereo not drawn) [Zileuton]	0.667

SMILES	fraction of imaged embryos annotated as normal kidney
CCN(CC)C(=O)C1(c2ccccc2)CC1CN (stereo not drawn) [Milnacipran hydrochloride]	1
CCN(CC)CCNC(=O)c1cc(S(C)(=O)=O)ccc1OC [Tiapride hydrochloride]	0.909
COc1c2occc2c(OC)c2c(=O)cc(C)oc12 [Khellin]	1
CCCNCC(O)COc1ccccc1C(=O)CCc1ccccc1 (stereo not drawn) [Propafenone hydrochloride]	0.818
C[C@H](O)C(=O)Nc1c(I)c(C(=O)NC(CO)CO)c(I)c(C(=O)NC(CO)CO)c1I [Iopamidol]	0.833
Nc1nc(N)nc(-c2cc(Cl)ccc2Cl)n1 [Irsogladine maleate]	0.909
CC(C)Oc1ccc2c(=O)c(-c3ccccc3)coc2c1 [Ipriflavone]	0.833
CN1CCCN(C(c2ccccc2)c2ccc(Cl)cc2)CC1 (stereo not drawn) [Homochlorcyclizine dihydrochloride]	1
Clc1ccc(CCC(Cn2ccnc2)Sc2c(Cl)cccc2Cl)cc1 (stereo not drawn) [Butoconazole nitrate]	0
CCC(=O)OCC(=O)[C@@]1(OC(=O)CC)[C@H](C)C[C@H]2[C@H]3[C@H]([C@@H](O)C[C@@]21C)[C@@]1(C)C=CC(=O)C=C1C[C@H]3Cl [Alclometasone dipropionate]	0.333
CCCN[C@H]1CCc2nc(N)sc2C1 [Pramipexole dihydrochloride]	0.833
C#C[C@]1(OC(C)=O)CC[C@H]2[C@@H]3CCC4=C[C@@H](OC(C)=O)CC[C@@H]4[C@H]3CC[C@@]21C [Ethynodiol diacetate]	0.75
NC(=O)N1c2ccccc2C=Cc2ccccc21 [Carbamazepine]	0.667
CC(C)(C)NC[C@H](O)COc1nsnc1N1CCOCC1 [Timolol maleate salt]	0.833
CC(C)C(=O)OCC(=O)[C@@]12O[C@H](C3CCCCC3)O[C@@H]1C[C@H]1[C@@H]3CCC4=CC(=O)C=C[C@]4(C)[C@H]3[C@@H](O)C[C@@]12C [Ciclesonide]	0.333
C#C[C@]1(O)CC[C@H]2[C@@H]3[C@H](C)CC4=C(CCC(=O)C4)[C@H]3CC[C@@]21C [Tibolone]	0.75
CCCCC1(COC(=O)CCC(=O)O)C(=O)N(c2ccccc2)N(c2ccccc2)C1=O [Suxibuzone]	0.75
CC(=O)CCCCn1c(=O)c2c(ncn2C)n(C)c1=O [Pentoxifylline]	0.583
CCOC(=O)C1=C(C)NC(C)=C(C(=O)OCC)C1c1ccccc1/C=C/C(=O)OC(C)(C)C [Lacidipine]	0.167
C=CCN1CCCC1CNC(=O)c1cc2nn[nH]c2cc1OC (stereo not drawn) [Alizapride hydrochloride]	0.917
